In the library only some 3.1% were active in any assay of this set; here they are far more common.
Tau fluor counter: counter-screen for tau fibril formation inhibitors. tau K18 P301L Alexa594 fluorescence, heparin fibrillization. Potency, µM (doses to about 57.7 µM), for the others: top-dose activity change, negative = decrease. 280,000 tested, 0.93% active; note: nearly all actives have a fitted effect of over 55% in size
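Human tau K18 P301L (15 uM unlabeled, 0.24 uM Alexa 594-labeled) in 100 mM sodium acetate pH 7 with 20 uM heparin, 6 hr at 37 C. ThT 30 uM added, 1 hr ambient; Alexa 594 FP and total fluorescence read at 555/632 nm.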
Tau ThT inhib: tau fibrillization inhibition (ThT binding); AID 1460; Potency, µM (titrated, usually from 57.4 µM), for inactives: top-dose activity, negative = inhibition, hits mostly inhibitors; 270,000 tested, 2.1% active; P10636; recombinant tau K18 P301L (four-repeat tau fragment), heparin-induced fibrillization, ThT fluorescence; note: nearly all actives have a fitted effect of over 55% in size
Target sequence (P10636 561-689 P618L limits assumed): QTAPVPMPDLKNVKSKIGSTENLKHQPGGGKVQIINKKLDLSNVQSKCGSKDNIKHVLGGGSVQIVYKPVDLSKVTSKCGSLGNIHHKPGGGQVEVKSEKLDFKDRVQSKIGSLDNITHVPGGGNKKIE
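K18 P301L tau (15 uM + 0.24 uM Alexa 594-tagged), heparin 20 uM, NaOAc pH 7, 6 h 37 C; ThT 30 uM, 1 h RT, ex 450/em 510 nm.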
TR SRC2 fluor cs: counter-screen for TRb-SRC2 inhibitors: fluorescence interference; TRb/SRC2 Texas Red total fluorescence interference; Potency, µM (doses to about 106 µM), without a hit: top-dose fluorescence change, negative = quenching; 280,000 tested, 0.29% active; AID 1479; active = well fitted curve in either direction with a large enough effect; inconclusive = small, poorly fitted or top-dose-only effect
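Flags fluorescent or light-absorbing compounds by total fluorescence, S + 2P, at 555 nm excitation and 632 nm emission. Mixture: 20 nM Texas Red SRC2 peptide, 0.6 uM human TRb LBD, 1 uM T3, 5% DMSO; compound exposure 5 h at ambient temperature.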
TRb SRC2 PPI: inhibitors of human thyroid hormone receptor beta-SRC2 interaction; P10828; TRbeta-SRC2 peptide binding, fluorescence polarization; receptor liganded with 1 µM T3; Potency, µM (series often up to 106 µM), for inactives: at the highest dose activity change, negative = inhibition, usual class: inhibitors; 280,000 tested, 0.065% active; AID 1469;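 note: plate controls were bound peptide for no effect and peptide without receptor for full effect; nearly all actives have a fitted effect of over 50% in size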
Target sequence (P10828 whole entry, looked up): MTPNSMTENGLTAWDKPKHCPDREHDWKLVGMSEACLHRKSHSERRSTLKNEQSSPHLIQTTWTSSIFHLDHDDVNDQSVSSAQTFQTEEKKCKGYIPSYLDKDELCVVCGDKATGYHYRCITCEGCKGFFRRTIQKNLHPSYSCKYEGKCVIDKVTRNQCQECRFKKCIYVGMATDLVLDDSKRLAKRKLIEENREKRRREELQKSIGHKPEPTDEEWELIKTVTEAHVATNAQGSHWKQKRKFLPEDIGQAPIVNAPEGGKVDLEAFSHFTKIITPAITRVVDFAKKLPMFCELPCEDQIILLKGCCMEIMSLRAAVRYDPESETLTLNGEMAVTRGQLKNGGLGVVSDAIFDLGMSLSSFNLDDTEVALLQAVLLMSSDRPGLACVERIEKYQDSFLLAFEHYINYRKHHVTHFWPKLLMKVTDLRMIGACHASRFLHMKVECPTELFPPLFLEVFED
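TRb LBD 0.6 uM + Texas Red SRC2 peptide 20 nM, 1 uM T3, Tris buffer w/ 5% DMSO; compound pinned, 5 h RT; FP read ex 555/em 632; normalized to unbound and bound controls.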
Tau FP inhib: inhibitors of human tau fibril formation; P10636; K18 P301L tau heparin fibrillization, Alexa594 FP, 6 h; Potency, µM (series often up to 57.7 µM), inactives show at the top dose activity, negative = inhibition, most hits filed as inhibitors; 280,000 tested, 0.39% active; note: nearly all actives have a fitted effect of over 55% in size
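Steps: dispense K18 P301L tau (15 uM plus 0.24 uM Alexa 594 tracer, final) in pH 7 sodium acetate; add compound; add heparin (20 uM final); incubate 6 hr, 37 C; add ThT (30 uM final); after 1 hr ambient, read FP.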
The depositor's hits bear a star; u = inconclusive; x = not tested or not shown; [ ] = remark or other dose. Unless noted, calls come from the whole dose curve; as a rule, active = well fitted curve in the direction sought with a large enough effect; inconclusive = small, poorly fitted or top-dose-only effect, or another doubt; inactive = no such curve, though single readings can be large; an effect the other way counts as inactive or inconclusive. Unless noted, % is set by controls: 0 for no effect and ±100 for the full control effect; potency is the fitted concentration of half-maximal effect.

SMILES	Tau fluor counter	Tau ThT inhib	TR SRC2 fluor cs	TRb SRC2 PPI	Tau FP inhib
CCn1c(C)cc(=S)c2ccccc21	-29%	20µM*	1%	-2%	u
CCn1c2ccccc2c2nnc(N3CCN(c4cccc(Cl)c4)CC3)nc21	18µM*[quencher]	u	-15%	-2%	8%
O=C1CCC/C(=N/Nc2ccc(Cl)cc2)C1	u	25µM*	0%	-6%	u
CC(C)N1CCC2(CC1)C(C#N)=C(N)NC(S)=C2C#N	u	20µM*	-5%	18%	u
O=[N+]([O-])/C(C(Cl)=C(Cl)Cl)=C(\Sc1ccccc1)N1CCCCC1	-25%	25µM*	-1%	5%	u
CC(C)c1cc(C(C)C)c(S(=O)(=O)Nc2cccc3cccnc23)c(C(C)C)c1	x	x	-2%	-10%	x
c1ccc(Nc2cccc(Nc3ccccc3)n2)cc1	13µM*[quencher]	14µM*	2%	4%	3%
CCOC(=O)C1CCN(C(=O)CSc2n[nH]c(-c3ccc(OC)cc3)n2)CC1	-1%	-9%	-2%	0%	-4%
O=[N+]([O-])c1cccc(/C=C/c2nc(C=Nc3ccc4ccccc4c3)c(O)o2)c1	-15%	2µM*	-6%	-1%	-3%
CC1=CC(=C(C#N)c2nc3ccccc3s2)C=C(C)N1CC1CCCO1 (configuration not stated)	7.9µM*[quencher]	u	-7%	4%	u
Cc1cc(C)cc(NC(=O)Nc2ccc(N3CCCCC3)cc2)c1	20µM*[quencher]	u	-2%	-5%	10%
Nc1c(N=Nc2cccc(Cl)c2)c(=O)[nH]n1-c1ccccc1	u	u	1%	-3%	10%
O=S(=O)(c1ccc(NC(=S)N/N=C/c2ccc(Oc3ccccc3)cc2)cc1)N1CCOCC1	-10%	4%	3%	-3%	1%
Fc1ccc(Nc2ncnc3c2nc2n3CCCC2)cc1	-6%	-5%	7%	4%	6%
CCc1ccc2occ(CC(=O)Nc3sc4c(c3C(=O)NCCOC)CCCC4)c2c1	-4%	5%	-9%	0%	-4%
CCN(CCO)c1ccc(NC(=S)Nc2cccc(S(=O)(=O)N(C)C)c2)cc1	u	14µM*	-13%	u	u
CC(=O)c1cc(NC(=O)c2cccc(C(F)(F)F)c2)c(=O)oc1C	-28%	25µM*	0%	-7%	35µM*
CC1=C(CCC(=O)O)c2cc3nc(cc4[nH]c(cc5[nH]c(cc1n2)c(C)c5C(C)O)c(C)c4C(C)O)C(C)=C3CCC(=O)O (configuration not stated)	-23%	u	45µM*[fluorescent]	35µM*	u
Cc1nc(N)sc1-c1csc(Nc2ncccn2)n1	-29%	4µM*	u	7%	3%
FC(F)(F)c1cccc(NC(=S)Nc2ccc(Cl)c(Cl)c2)c1	18µM*[quencher]	u	-5%	9%	22µM*
COc1ccc(N2CCN(c3ncnc4nc[nH]c34)CC2)cc1	-24%	18µM*	-1%	-3%	11%
O=C(NCc1ccco1)/C(=C\c1ccco1)NC(=O)c1ccco1	u	40µM*	-1%	0%	u
Cc1c(NC(=O)c2cc3nc(-c4ccc(Cl)cc4)cc(C(F)(F)F)n3n2)c(=O)n(-c2ccccc2)n1C	-7%	u	-2%	-10%	-12%
O=C(NCc1ccco1)c1cccc(Nc2nc3ccc(Br)cc3[nH]2)c1	10µM*[quencher]	28µM*	-1%	14%	u
C/C=C/C(=O)[C@@H](C)[C@@H](/C=C/C[Si](C)(C)C)c1ccccc1	x	x	-1%	-2%	x
SMILES	Tau fluor counter	Tau ThT inhib	TR SRC2 fluor cs	TRb SRC2 PPI	Tau FP inhib
O=C(C[n+]1ccc(C(=O)NCCCO)cc1)c1cccc(Br)c1	-4%	-6%	2%	-2%	-6%
Cc1ccc(NS(=O)(=O)c2ccc3nc(-c4ccccc4)[nH]c3c2)c(Cl)c1	u	12%	0%	4%	14µM*
O=c1[nH]c(CSc2nnc(Cc3ccccc3)o2)nc2ccccc12	-11%	-4%	1%	-3%	-9%
Oc1ccc(Nc2nc(-c3ccc(Cl)cc3)nc3ccccc23)cc1	4µM*[quencher]	13µM*	-7%	1%	u
O=C1/C(=C\c2ccco2)CCC/C1=C\c1ccco1	-26%	18µM*	0%	9%	u
CCc1ccc(S(=O)(=O)NC(=S)Nc2ccccc2)cc1	-19%	-18%	-2%	-3%	u
COc1ccc(OC2C(O)COC2/C=C/C#Cc2ccc(F)cc2F)cc1 (configuration not stated)	-19%[11.6 µM]	-16%[11.5 µM]	-1%[11.2 µM]	6%[11.2 µM]	0%[11.6 µM]
Cc1cccc(NC(=O)CSc2nnc(-c3ccco3)c(-c3ccco3)n2)c1	u	14µM*	-2%[53 µM]	2%[53 µM]	u
COc1ccc(N/C(=C(/C(Cl)=C(Cl)Cl)[N+](=O)[O-])n2nnc3ccccc32)cc1OC	u	14µM*	-5%	0%	u
C/C(=N\Nc1cccc2cccnc12)c1ccccn1	-22%	u	-2%	-2%	2%
CC(C)(C)OC(=O)NS(=O)(=O)Nc1ccccc1Br	x	x	1%	-7%	x
O=C1C=CC2=C3c4cc(O)c(O)cc4C[C@@]3(O)COC2=C1	u	8.9µM*	14%	-18%	u
O=C(COc1ccccc1)Nc1nnc(SCc2cc(=O)c3ccccc3[nH]2)s1	-8%	-11%	-1%	0%	-4%
Cc1ccc(O)c(N=Cc2cccs2)c1	u	25µM*	-7%	3%	u
CCOc1ccccc1CNC(=O)c1ccc2c(c1)N(Cc1ccc(C)cc1)CCS2	u	u	-17%	1%	13%
Cc1cc(OCc2nc3ccccc3s2)ccc1N	u	14µM*	-4%	3%	-17%
O=[N+]([O-])c1ccc(/C=N\N2CCN(c3ccc(Cl)cc3)CC2)cc1	-16%	2.2µM*	-4%	-1%	3%
COc1ccc(NC(=O)c2c(NCc3cccs3)sc3c2CCCC3)cc1	u	u	-1%	-9%	-10%
CC(C)(C)OC(=O)N1CCC[C@H]1C(O)(c1ccccc1)c1ccccc1	-5%	2%	0%	4%	5%

Assay outcomes as filed in PubChem BioAssay.
